# In article PMC5540273 (PLoS ONE, 2017):
# Test system: MAST1
# Conditions: concentration: 1 μM, replicates: in singlicate; n = 1
# 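Also: KINOMEscan kinase panel screen.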
row,Compound,%Inh
1,Cc1ccc(C(=O)NCC(N)=O)cc1-n1c(C)cc(OCc2ccc(F)cc2F)c(Br)c1=O,0%
2,CCn1cnc2c(N)ncnc21 [GW345098],5%
3,NCCNS(=O)(=O)c1ccc(-c2ccnc3[nH]ccc23)cc1 [GSK977617],0%
4,O=C(NCCNc1ccnc(Nc2ccc(F)cc2)n1)c1cc2ccccc2s1 [GSK1379874],0%
5,Cc1cccc(-c2nc(-c3ccc(S(C)(=O)=O)cc3)sc2-c2ccncc2)c1,31%
6,Cl.Oc1cccc(Nc2ccnc3cc(-c4ccncc4)ccc23)c1 [GW494601],51%
7,O=C(NOCC1CC1)c1ccc(F)c(F)c1Nc1ccc(I)cc1Cl,0%
8,N#Cc1ccc(-c2cc(-c3c[nH]nc3-c3ccccn3)ccn2)cc1 [GW693028],26%
9,Cc1c2ccc(N(C)c3ccnc(Nc4cccc(S(N)(=O)=O)c4)n3)cc2nn1Cc1ccccc1.Cl.Cl [GW787226],0%
10,CN1c2ccc(CNc3ccc(F)cc3)cc2-c2c(cnn2C)S1(=O)=O,0%
11,CC(=O)Nc1ccc(COc2ccc(Nc3ccnc4cc(-c5ccccn5)ccc34)cc2)cc1.Cl [GW440148],16%
12,COCCNC(=O)c1ccc(-c2cc(C(=O)NC3CC3)cc(F)c2C)cc1 [GW868318],68%
13,Cl.Nc1ncnc2occ(-c3ccc(NC(=O)Nc4cc(C(F)(F)F)ccc4F)cc3)c12 [SB-707548],0%
14,N#Cc1c(N2CCOCC2)sc(-c2ccn[nH]2)c1-c1ccc(Cl)cc1,53%
15,COc1cc2ncn(-c3cc(OCc4sccc4Cl)c(C(N)=O)s3)c2cc1OC [GSK448459],0%
16,CNc1ncnc2[nH]ncc12 [SKF-18355],70%
17,O=C1Cc2cc(Nc3nc(NCc4cccc(S(=O)(=O)C(F)(F)F)c4)ncc3C(F)(F)F)ccc2N1,0%

row,Compound,%Inh
1,CC(C)Oc1ccc2c(-c3ccnc(Nc4ccc(N5CCN(C)CC5)cc4)n3)cnn2n1 [GW696155],8%
2,NCC(NC(=O)c1cc(-c2cn[nH]c2)c(-c2ccnc3[nH]ccc23)s1)c1ccccc1.O=C(O)C(F)(F)F.O=C(O)C(F)(F)F (stereo not shown) [GSK1325775],0%
3,CCc1ccnc(/C=C/c2n[nH]c3cc(Sc4ccccc4C(=O)NC)ccc23)c1,0%
4,COc1ccc(COc2cc(-n3cnc4ccccc43)sc2C(N)=O)cc1 [GSK1024304],0%
5,O=c1cc(N2CCOCC2)nc2n(Cc3cccc4ccccc34)ccn12 [GSK2333389],0%
6,Nc1nc(-c2ccc3c(N)n[nH]c3c2)cc(N2CCCC2)n1 [GSK2227430],0%
7,COc1ccc(S(=O)(=O)NC2CCN(c3cc(C)nc(Nc4cccc(C#N)c4)n3)CC2)cc1.O=C(O)C(F)(F)F [GSK1653539],0%
8,Fc1ccc(-c2nn3c(OCC(F)(F)F)cccc3c2-c2ccncc2)cc1 [GW514784],48%
9,Nc1nccc(-c2c(-c3ccc(F)cc3)ncn2C2CCN(CC(F)(F)F)CC2)n1 [SB-236560],40%
10,NS(=O)(=O)CCc1cccc(Nc2nccc(-c3c(-c4cccc(NC(=O)c5c(F)cccc5F)c4)nn4ccccc34)n2)c1 [GSK336735],0%
11,O=C(NCCNc1ccnc(Nc2ccc(F)cc2)n1)Nc1ccccc1F [GSK1379880],0%
12,Cc1ccc(NC(=O)c2ccnc(N3CCN(C)CC3)c2)cc1-c1ccc(C(=O)NCC2CC2)cc1 [GW775604],0%
13,O=c1cc(N2CCOCC2)nc2n(Cc3cccc(Cl)c3Cl)c(C3CC3)nn12 [GSK2358994],4%
14,c1ccc(-c2cc(-c3c[nH]nc3-c3ccccn3)ccn2)cc1 [GW576604],13%
15,COc1ccc(CNC(=O)NC2CCN(c3ccnc(Nc4ccc(OC)cc4)n3)C2)cc1 (stereo not shown) [GSK1379727],0%
16,C[C@@H](Oc1cc(-n2cnc3ccc(NC(=O)NC(C)(C)C)cc32)sc1C(N)=O)c1ccccc1Cl [GSK346294],0%
17,CN(C1=C(c2ccccc2)C(=O)NC1=O)c1ccccc1 [SB-334860],0%
